Compound activity as filed in PubChem.
This is a sample that favours compounds with a hit; in the whole collection about 11% have one here.
AMA1-RON2 inh = disrupts binding of P. falciparum AMA1 to RON2; AID 720542; 0.2% of 360,000 active; Potency, µM (series often up to 58.2 µM), for the others: at the top dose activity change, negative = inhibition, most hits filed as inhibitors; AlphaScreen AMA1-biotinylated RON2 peptide binding;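 note: 0% = vehicle wells and -100% = peptide control; nearly all actives have a fitted effect of over 45% in size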
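AMA1 (3D7) with his tag at 25 nM final met compounds first, then biotinylated RON2 peptide at 25 nM; detection used donor plus acceptor beads, 10 µg/mL apiece, read by AlphaScreen after 30 min at room temperature.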
Pf growth 96h = P. falciparum growth inhibition at 96 hours; P. falciparum luciferase reporter growth, 96 h; Potency, µM (highest dose often 28.7 µM), without a hit: at the highest dose activity change, negative = inhibition, usual class: inhibitors; 6.9% of 320,000 active; AID 504834
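Readout is luminescence from an integrated firefly luciferase in P. falciparum. Red cells, 2% hematocrit and 0.05% parasitemia final, were cultured with compound through two parasite generations (96 hours) at 37 C, 5% CO2.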
Pf growth 48h = inhibits P. falciparum growth in the first generation, 48 h | Potency, µM (highest dose often 28.7 µM), inactives show top-dose activity change, negative = inhibition, actives largely listed as inhibitors | AID 504832 | P. falciparum luciferase growth in erythrocytes, 48 h | 5.9% of 310,000 active
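Parasite viability was followed by luminescence of a genomically integrated firefly luciferase. Cultures held 0.1% parasitemia at 2% hematocrit (final), incubated under 5% CO2 at 37 C.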
AmpC inh detg = blocks E. coli AmpC beta-lactamase in detergent assay; P00811; AmpC hydrolysis of nitrocefin, absorbance 480 nm, 0.01% Triton; Potency, µM (doses to about 114 µM), without a hit: at the top dose activity change, negative = inhibition, actives largely listed as inhibitors; 0.041% of 370,000 active; AID 485294;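 note: 0% = no-compound wells and -100% = no-enzyme wells; nearly all actives have a fitted effect of over 25% in size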
Target sequence (P00811 whole entry, looked up): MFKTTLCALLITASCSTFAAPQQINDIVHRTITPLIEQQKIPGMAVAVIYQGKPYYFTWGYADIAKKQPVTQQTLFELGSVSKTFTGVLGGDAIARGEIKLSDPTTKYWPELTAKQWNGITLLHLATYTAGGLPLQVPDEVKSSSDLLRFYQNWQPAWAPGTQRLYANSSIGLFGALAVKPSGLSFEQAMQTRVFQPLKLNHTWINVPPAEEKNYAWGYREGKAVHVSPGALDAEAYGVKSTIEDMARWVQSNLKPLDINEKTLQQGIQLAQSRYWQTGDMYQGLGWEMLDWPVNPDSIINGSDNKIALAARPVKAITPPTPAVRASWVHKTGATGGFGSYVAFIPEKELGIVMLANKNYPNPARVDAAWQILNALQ
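20 mM phosphate pH 7.0 + 0.01% (detergent screen) or 0.0001% Triton X-100; 5.3 nM AmpC reagent; cpd preinc 15 min RT; nitrocefin (800 uM stock) to start; A480 q20 s × 4 min; Activity was normalised to no-enzyme and no-compound control wells.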
AmpC inh no detg = blocks E. coli AmpC beta-lactamase in detergent-free assay. P00811. AmpC nitrocefin hydrolysis, absorbance 480 nm, 0.0001% Triton. Potency, µM (series often up to 57.1 µM), without a hit: top-dose activity change, negative = inhibition, most hits filed as inhibitors. 0.52% of 330,000 active. AID 485341;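 note: plate controls were no compound for no effect and no enzyme for full effect; nearly all actives have a fitted effect of over 20% in size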
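20 mM phosphate pH 7.0 + 0.01% (detergent screen) or 0.0001% Triton X-100; 5.3 nM AmpC reagent; cpd preinc 15 min RT; nitrocefin (800 uM stock) to start; A480 q20 s × 4 min; Activity was normalised to no-enzyme and no-compound control wells.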
HCV inhibitor = blocks hepatitis C virus. Potency, µM (doses to about 41.8 µM), inactives show at the highest dose activity change, negative = inhibition, actives largely listed as inhibitors. 3.4% of 340,000 active. Huh7.5.1 HCVcc-Cre infection, luciferase reporter, 44 h. AID 651820
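1,000 cells/well; 4 h culture; + compound; + HCVcc-Cre (~0.5 moi); 44 h; luciferase substrate, RT 15 min; read 15 sec.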
Active calls of the source: *; [ ] = dose if it differs, or a comment. Calls come from the whole dose curve; as a rule, active = well fitted curve in the direction sought with a large enough effect; inconclusive = small, poorly fitted or top-dose-only effect, or another doubt; inactive = no such curve, though single readings can be large; an effect the other way counts as inactive or inconclusive. Unless noted, % is set by controls: 0 for no effect and ±100 for the full control effect; potency is the fitted concentration of half-maximal effect.

Results for CCN1CCN(C2=NC(=O)/C(=C/c3ccc(C)o3)S2)CC1 ?
AMA1-RON2 inh: inconclusive; Pf growth 96h: 13µM*; Pf growth 48h: -2%; AmpC inh detg: -4%; AmpC inh no detg: 29%; HCV inhibitor: 15%

How did CCCS(=O)(=O)N1CC(=O)N(c2cccc(Cl)c2)C(C)(C(=O)NC2CCCCC2)C1 (configuration not stated) do in these assays?
AmpC inh detg: -3%

How did C=CC1CN(C(=O)OCC(Cl)(Cl)Cl)C2CC3c4ccc(OC)cc4NC3C3CC1C2CO3 (configuration not stated) do in these assays?
AMA1-RON2 inh: -29%; HCV inhibitor: 10µM*

Results for Cc1ccc(N=C(N)N=C(N)N)cc1 ?
AMA1-RON2 inh: 5%; Pf growth 96h: inconclusive; Pf growth 48h: 9.3µM*; AmpC inh detg: 0%; AmpC inh no detg: -10%; HCV inhibitor: 8%

Results for COc1ccc(-c2n[nH]c(C)c2-c2cnn(-c3ccccc3)c2)c(O)c1C ?
AMA1-RON2 inh: 53%; Pf growth 96h: inconclusive; Pf growth 48h: -1%; AmpC inh detg: -13%; AmpC inh no detg: -34%; HCV inhibitor: 11µM*

What do the screens show for `Cc1ccccc1Nc1nc(N)nc(CSc2ccc(F)cc2)n1`?
AMA1-RON2 inh: 4%; Pf growth 96h: 299%; Pf growth 48h: inactive; AmpC inh detg: 2%; AmpC inh no detg: -21%; HCV inhibitor: -9%

What do the screens show for `CCOC(=S)SSC(=S)OCC`?
Pf growth 96h: -1%; Pf growth 48h: -1%

What do the screens show for `C[C@@H]1CC=C[C@@H]2[C@H]1C(=O)N(Cc1ccccc1)[C@H]2c1cccc(Br)c1`?
AMA1-RON2 inh: 0%; AmpC inh no detg: -25%; HCV inhibitor: 27%

Results for Cc1cc(C)cc(NC(=O)c2cccc(N3CCCS3(=O)=O)c2)c1 ?
AmpC inh detg: 2%

What do the screens show for `COc1cc(NC(=O)c2ccccc2Cl)ccc1NC(=O)c1cccs1`?
AMA1-RON2 inh: -3%; Pf growth 96h: 26%; Pf growth 48h: 142%; AmpC inh detg: 0%; AmpC inh no detg: -27%; HCV inhibitor: -24%

How did COC(=O)c1c(NC(=O)c2cc(=O)c3cc(C)cc(C)c3o2)sc2c1CCC2 do in these assays?
AmpC inh detg: 11%

Results for CN1CCc2c(c3ccccc3n2Cc2ccccc2)C1 ?
AMA1-RON2 inh: -14%; Pf growth 96h: inconclusive; Pf growth 48h: -7%[12.8 µM]; AmpC inh detg: -2%; AmpC inh no detg: 18%; HCV inhibitor: -28%

How did O=C(Nc1cccc(-n2cnnn2)c1)c1ccoc1COc1ccc(Cl)cc1 do in these assays?
AMA1-RON2 inh: -8%; Pf growth 96h: inconclusive; Pf growth 48h: inconclusive; AmpC inh detg: -10%; AmpC inh no detg: 7.1µM*; HCV inhibitor: 12%

Results for Cc1c(C(=O)Nc2cccc(-c3nc4ccccc4s3)c2)oc2ccccc12 ?
AmpC inh detg: 3%

Results for CCc1ccc(N2C(=O)Cc3c2nc(N)c(C#N)c3N)cc1 ?
AMA1-RON2 inh: 44%; Pf growth 48h: 153%; AmpC inh detg: -1%; AmpC inh no detg: 5%; HCV inhibitor: 0%

How did O=C(C1=C[C@@H](c2csc3ccccc23)C[C@@H](OCc2ccc(CO)cc2)O1)N1CCOCC1 do in these assays?
AMA1-RON2 inh: 0%; Pf growth 96h: inconclusive; Pf growth 48h: inconclusive; AmpC inh detg: 3%; AmpC inh no detg: 172%; HCV inhibitor: -1%

What do the screens show for `CCCCOC(=O)c1cccc(NC(=O)c2cc3ccccc3o2)c1`?
AmpC inh detg: -5%

What do the screens show for `CCOCCCNC(=S)N1CCCN(c2nc3cc(C)ccc3cc2C#N)CC1`?
AMA1-RON2 inh: -1%; Pf growth 96h: 0%; Pf growth 48h: -13%; AmpC inh detg: 6%; AmpC inh no detg: 135%; HCV inhibitor: 4%

Results for Cc1noc(C)c1C(=O)Nc1ccc2c(c1)CCC2 ?
AMA1-RON2 inh: 7%; Pf growth 96h: 15µM*; Pf growth 48h: 24%; AmpC inh detg: -9%

Results for O=c1ccc(N=Nc2ccccc2)ccc1O ?
AMA1-RON2 inh: 0%; Pf growth 96h: 13µM*; Pf growth 48h: 10µM*; AmpC inh detg: -2%; AmpC inh no detg: inconclusive; HCV inhibitor: inconclusive

Results for O=c1cc(/C=C/c2c(F)cccc2Cl)[nH]c2ccccc12 ?
AMA1-RON2 inh: 1%; Pf growth 96h: 6%; Pf growth 48h: 0.93µM*; AmpC inh detg: -11%; AmpC inh no detg: -20%; HCV inhibitor: -7%

How did CCCCCCSc1ccc(-c2nc3ccc(C)cn3c2NC2CCCCC2)cc1 do in these assays?
AMA1-RON2 inh: -3%; Pf growth 96h: 13µM*; Pf growth 48h: 9.3µM*; AmpC inh detg: inconclusive; AmpC inh no detg: -7%; HCV inhibitor: 29%

Results for COc1cccc2c1nc(C)c1cc(C)oc12 ?
AMA1-RON2 inh: 0%; Pf growth 96h: -12%; Pf growth 48h: 67%; AmpC inh detg: inconclusive; AmpC inh no detg: -2%; HCV inhibitor: 5.6µM*

What do the screens show for `Cc1ccc(C(c2nnnn2C2CCCC2)N2c3ccccc3CC2C)cc1` (configuration not stated)?
AMA1-RON2 inh: -23%; Pf growth 96h: inconclusive; Pf growth 48h: 13µM*; AmpC inh detg: inconclusive; AmpC inh no detg: -20%; HCV inhibitor: -24%

What do the screens show for `CCOc1cc(CNC(=O)c2ccc(C)c(NC(=O)c3nsc4ccccc34)c2)ccc1OC`?
AmpC inh detg: 29%

What do the screens show for `CCN(CC)c1ncn(Cc2c(Cl)cccc2Cl)c2ncnc1-2`?
AMA1-RON2 inh: 28%; Pf growth 96h: inconclusive; Pf growth 48h: inconclusive; AmpC inh detg: inconclusive; AmpC inh no detg: 37%; HCV inhibitor: inconclusive

Results for CCC(C)S(=O)(=O)c1oc(-c2ccc(F)cc2)nc1S(=O)(=O)c1ccc(F)cc1 (configuration not stated) ?
AmpC inh detg: 1%
